Holding throughout (assay): NCI-60 one-dose screen, 48 h (100 = growth as untreated, 0 = no growth, -100 = all killed)
One assay concerns NCI-H23 lung. As to conditions: 10 µM.
The next assay has as its system HOP-92 NSCLC. The note with it: 10 µM.
In another assay the test system is NCI-H522 lung. The note with it: 10 µM.
In the next assay the test system is K-562 leukemia. As to conditions: 10 µM.
The next assay relates to RXF 393 renal. The note with it: 10 µM.
The test system of another assay is UO-31 renal. The note with it: 10 µM.
The next assay has as its system CCRF-CEM leukemia. As to conditions: 10 µM.
The next assay relates to MOLT-4 leukemia. The note with it: 10 µM.
In another assay the test system is SR leukemia. As to conditions: 10 µM.
A further assay has as its system OVCAR-5 ovarian. As to conditions: 10 µM.
Another assay concerns NCI/ADR-RES ovarian. The note with it: 10 µM.
A further assay concerns MCF7 breast. The note with it: 10 µM.
The next assay deals with KM12 colon. The note with it: 10 µM.
In the next assay the test system is MDA-MB-468 breast. The note with it: 10 µM unless noted.
In the next assay the test system is COLO 205 colon. The note with it: 10 µM.
The subject of another assay is MDA-MB-231 breast. The note with it: 10 µM.
The next assay relates to LOX IMVI melanoma. The note with it: 10 µM.
A further assay deals with HS 578T breast. The note with it: 10 µM.
For a further assay, the system named is SW-620 colon. As to conditions: 10 µM.
The subject of another assay is T-47D breast. As to conditions: 10 µM.

Each structure is given as a SMILES string. The panel holds about 83,000 compounds, 20% with a hit somewhere; the sample as a whole holds those more often.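 Growth was measured after 48 h exposure to one concentration of compound in 96-well plates. Values under 10 count as active.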 Values without a mark were called inactive. Active and inactive are the calls of the source.

For the molecule `CCC[Se]C(=O)c1ccc(C(=O)[Se]CCC)s1`, the growth was -49.2% (active) with NCI-H23 lung; -57.8% (active) in the assay on HOP-92 NSCLC; 17.9% in the assay on NCI-H522 lung; 7.32% (active) with K-562 leukemia; -41.3% (active) with RXF 393 renal; -55.5% (active) in the assay on UO-31 renal. The growth in the assay with CCRF-CEM leukemia was 13.6%; in the assay with MOLT-4 leukemia, 7.32% (active); with SR leukemia, 18.5%; in the assay on OVCAR-5 ovarian it was -35.6% (active); in the assay on NCI/ADR-RES ovarian, -53.9% (active); with MCF7 breast, -34.6% (active). In addition, the values for the growth with KM12 colon and with MDA-MB-468 breast were 5.4% (active) and -80.6% (active), respectively.

For the molecule `C[C@H]1[C@H](OC(=O)CCC(=O)Nc2cnccn2)O[C@@H]2OC3(C)CC[C@H]4[C@H](C)CC[C@@H]1[C@@]24OO3`, the growth in the assay on NCI-H23 lung is 25.9%; with HOP-92 NSCLC, 51.8%; with COLO 205 colon, 11.9%; with K-562 leukemia, 14.9%; with MDA-MB-231 breast, 83.7%; with RXF 393 renal it was 49%. The growth in the assay with LOX IMVI melanoma is -72.9% (active); in the assay with UO-31 renal it was 11%; with CCRF-CEM leukemia it was 35.4%; in the assay on MOLT-4 leukemia, 27.6%; with SR leukemia, 4.95% (active); with HS 578T breast, 29.2%. Moreover, the growth in the assay with NCI/ADR-RES ovarian is 19.1%; with SW-620 colon it was 21.8%; in the assay with KM12 colon it was 22.3%; in the assay on MDA-MB-468 breast it was 50.7%.

With `COc1ccc(OC)c(/C=C/C(=O)c2nc3ccccc3n2Cc2ccc(F)cc2)c1`, the growth was -49.1% (active) in the assay on NCI-H23 lung; -11% (active) with HOP-92 NSCLC; -52.4% (active) with NCI-H522 lung; -58.3% (active) in the assay on COLO 205 colon; 0.885% (active) with K-562 leukemia; -52.5% (active) in the assay on RXF 393 renal. Further, the growth in the assay on UO-31 renal was -43.9% (active); with CCRF-CEM leukemia, -18.5% (active); with MOLT-4 leukemia, -6.12% (active); with SR leukemia, -8.46% (active); with OVCAR-5 ovarian, -43% (active); in the assay on KM12 colon, -20.9% (active). Also, the growth in the assay on MDA-MB-468 breast was -57.3% (active).

Regarding `Cc1c2oc3c(C)ccc(C(=O)N[C@@H]4C(=O)N[C@H](C(C)C)C(=O)N5CCC[C@H]5C(=O)N(C)CC(=O)N(C)[C@@H](C(C)C)C(=O)OC4C)c3nc-2c(C(=O)N[C@@H]2C(=O)N[C@H](C(C)C)C(=O)N3CC(=O)C[C@H]3C(=O)N(C)CC(=O)N(C)[C@@H](C(C)C)C(=O)OC2C)c(N)c1=O` (stereo partly drawn), the growth in the assay with NCI-H23 lung is -38.9% (active); in the assay with HOP-92 NSCLC, -17.7% (active); with NCI-H522 lung it was -38.6% (active); with COLO 205 colon, -71% (active); in the assay on MDA-MB-231 breast it was 1.92% (active); in the assay on RXF 393 renal, -78.8% (active). The growth was -0.489% (active) with LOX IMVI melanoma; 3.68% (active) with UO-31 renal; 2.91% (active) in the assay on CCRF-CEM leukemia; 5.55% (active) in the assay on OVCAR-5 ovarian; 5.64% (active) with HS 578T breast; 4.49% (active) in the assay with NCI/ADR-RES ovarian. Moreover, the growth in the assay with SW-620 colon was 6.93% (active); with KM12 colon it was 2.23% (active); in the assay with MDA-MB-468 breast, -37.7% (active).

Take `O=C(/C=C/c1ccco1)c1nc2ccccc2n1Cc1ccc(F)cc1`: the growth was 65.2% in the assay with NCI-H23 lung; 40.2% in the assay with HOP-92 NSCLC; 62.1% in the assay on NCI-H522 lung; 20.7% in the assay with K-562 leukemia; 33.3% with RXF 393 renal; 46.8% in the assay on UO-31 renal. The growth was 21.4% in the assay with CCRF-CEM leukemia; 6.46% (active) with MOLT-4 leukemia; 23.6% in the assay with SR leukemia; 18% with T-47D breast; 50.8% in the assay on KM12 colon; 24% with MDA-MB-468 breast.

On to `O=C(/C=C/c1ccc(F)cc1)c1nc2ccccc2n1Cc1ccc(F)cc1`, for which the growth with NCI-H23 lung is 14.6%; in the assay on HOP-92 NSCLC, 22.9%; with NCI-H522 lung it was 44.1%; with K-562 leukemia, 1.64% (active); in the assay on RXF 393 renal, -67.6% (active); in the assay on UO-31 renal it was -33.6% (active). The growth in the assay with CCRF-CEM leukemia is 7.89% (active); in the assay on MOLT-4 leukemia, 1.05% (active); in the assay with SR leukemia, 1.79% (active); with OVCAR-5 ovarian, -7.92% (active); in the assay with NCI/ADR-RES ovarian, -42.5% (active); in the assay with KM12 colon it was -4.81% (active). The growth in the assay on MDA-MB-468 breast was -15.7% (active).

In the case of `CC1=C2C(=C[C@@](C)(COP(=O)(Oc3ccccc3)Oc3ccccc3)[C@@H]2O)C(=O)[C@@](C)(O)C12CC2`, the growth with NCI-H23 lung is -84.6% (active); in the assay with HOP-92 NSCLC, -44.8% (active); in the assay on NCI-H522 lung, -93.4% (active); in the assay with COLO 205 colon, -95.8% (active); in the assay with MDA-MB-231 breast it was -79.2% (active); in the assay on RXF 393 renal, -95.6% (active). The growth in the assay on LOX IMVI melanoma was -76.3% (active); with UO-31 renal it was -68.6% (active); in the assay on CCRF-CEM leukemia, 12.5%; in the assay with HS 578T breast it was -25.2% (active); with T-47D breast, -47.8% (active); in the assay on SW-620 colon it was 29.8%. Also, the figures for the growth in the assay with KM12 colon and in the assay with MDA-MB-468 breast were -29.3% (active) and -89.8% (active), respectively.

On to `COc1ccc(/C=C/C(=O)c2nc3ccccc3n2Cc2ccc(Br)cc2)cc1`, for which the growth with NCI-H23 lung was 61.9%; in the assay on HOP-92 NSCLC it was 64.2%; in the assay with NCI-H522 lung, 76.4%; in the assay with K-562 leukemia, 21.1%; with RXF 393 renal, 83.6%; in the assay on UO-31 renal it was 52.4%. The growth is 18.7% with CCRF-CEM leukemia; 20.7% in the assay on MOLT-4 leukemia; 25.6% in the assay with SR leukemia; 89.6% with OVCAR-5 ovarian; 31.1% with T-47D breast; 9.99% (active) with MCF7 breast. In addition, the growth in the assay on KM12 colon is 61.5%; in the assay on MDA-MB-468 breast, 16.9%.

Take `CC[C@]12C=CCN3CC[C@@]4(c5ccc(OC)cc5N(C)[C@H]4[C@@](O)(C(=O)OC)[C@@H]1OC(=O)CCC[P+](c1ccc(C)cc1)(c1ccc(C)cc1)c1ccc(C)cc1)[C@@H]32`: the growth is -90.7% (active) in the assay on NCI-H23 lung; -83.2% (active) in the assay on HOP-92 NSCLC; -86.3% (active) in the assay on NCI-H522 lung; -13.4% (active) in the assay with K-562 leukemia; -94.9% (active) in the assay with MDA-MB-231 breast; -82.8% (active) with RXF 393 renal. For the same molecule, the growth in the assay on LOX IMVI melanoma is -89.3% (active); with UO-31 renal, -97.4% (active); in the assay with CCRF-CEM leukemia it was -67% (active); in the assay on MOLT-4 leukemia, -45.1% (active); in the assay with SR leukemia, 5.74% (active); with HS 578T breast, -60.3% (active). Moreover, the growth was -85.2% (active) with SW-620 colon, -76.3% (active) in the assay on MCF7 breast, -76.1% (active) with KM12 colon and -92.1% (active) with MDA-MB-468 breast.

Take `CC[C@]12C=CCN3CC[C@@]4(c5ccc(OC)cc5N(C)[C@H]4[C@@](O)(C(=O)OC)[C@@H]1OC(=O)CCCC[P+](C1CCCCC1)(C1CCCCC1)C1CCCCC1)[C@@H]32`: the growth in the assay with NCI-H23 lung is -9.66% (active); with HOP-92 NSCLC, -44.5% (active); with NCI-H522 lung, -71.8% (active); in the assay with K-562 leukemia, 7.48% (active); with MDA-MB-231 breast it was -92.8% (active); in the assay on RXF 393 renal, -73.8% (active). The growth with LOX IMVI melanoma is -96.1% (active); with UO-31 renal, 78.9%; in the assay with CCRF-CEM leukemia it was -60.2% (active); in the assay with MOLT-4 leukemia, -5.16% (active); in the assay with SR leukemia, 19.5%; in the assay on HS 578T breast, -35% (active). Further, the growth was 2.08% (active) in the assay on SW-620 colon, -64.2% (active) in the assay with MCF7 breast, -71.1% (active) with KM12 colon and -79% (active) in the assay with MDA-MB-468 breast.

Values taken from PubChem BioAssay (NCI).
